This is a sample that favours compounds with a hit; in the whole collection about 3% have one here.
KAT2A inh: blocks human GCN5L2 histone acetyltransferase; hit rate 0.21% among 390,000; GCN5L2 HAT assay, ThioGlo1 CoA-SH fluorescence; Potency, µM (series often up to 58.9 µM), usual class: inhibitors; AID 504327
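qHTS, 1536-well. 20nM enzyme, pH 7.5 HEPES/EDTA/Tween-20 buffer; 15 min compound preinc., RT. Start: 75uM H3(1-25), 70uM AcCoA, 50uM ThioGlo1. Read Ex340/Em540 at t=0 (autofluorescence flag) and t=20 min.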
PLK1 PBD block: blocks phosphopeptide binding to human PLK1 polo-box domain. Plk1 PBD binding of FITC phosphopeptide, fluorescence polarization. Potency, µM, usual class: inhibitors. hit rate 2.8% among 360,000. AID 720504; also: series mostly up to about 57 µM; nearly all actives have a fitted effect of over 65% in size
VDR inh: vitamin D3 receptor (human) inhibition | hit rate 0.93% among 400,000 | AID 504847 | VDR-SRC2-3 peptide fluorescence polarization, 2 h | Potency, µM, usual class: inhibitors | P11473
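Reagent solutions, kept cold and dark, are dispensed first; compounds are then pinned in at 23 nl, plates briefly spun, and incubated 2 h at ambient temperature. Inhibition of VDR–SRC2-3 peptide binding is read by fluorescence polarization.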
12-LOX inh: ALOX12 (human) lipoxygenase inhibition; hit rate 1.1% among 580,000; Potency, µM (highest dose often 108 µM), hits mostly inhibitors; P18054; AID 1671190; purified 12hLO, xylenol orange hydroperoxide absorbance
Target sequence (P18054 whole entry, looked up): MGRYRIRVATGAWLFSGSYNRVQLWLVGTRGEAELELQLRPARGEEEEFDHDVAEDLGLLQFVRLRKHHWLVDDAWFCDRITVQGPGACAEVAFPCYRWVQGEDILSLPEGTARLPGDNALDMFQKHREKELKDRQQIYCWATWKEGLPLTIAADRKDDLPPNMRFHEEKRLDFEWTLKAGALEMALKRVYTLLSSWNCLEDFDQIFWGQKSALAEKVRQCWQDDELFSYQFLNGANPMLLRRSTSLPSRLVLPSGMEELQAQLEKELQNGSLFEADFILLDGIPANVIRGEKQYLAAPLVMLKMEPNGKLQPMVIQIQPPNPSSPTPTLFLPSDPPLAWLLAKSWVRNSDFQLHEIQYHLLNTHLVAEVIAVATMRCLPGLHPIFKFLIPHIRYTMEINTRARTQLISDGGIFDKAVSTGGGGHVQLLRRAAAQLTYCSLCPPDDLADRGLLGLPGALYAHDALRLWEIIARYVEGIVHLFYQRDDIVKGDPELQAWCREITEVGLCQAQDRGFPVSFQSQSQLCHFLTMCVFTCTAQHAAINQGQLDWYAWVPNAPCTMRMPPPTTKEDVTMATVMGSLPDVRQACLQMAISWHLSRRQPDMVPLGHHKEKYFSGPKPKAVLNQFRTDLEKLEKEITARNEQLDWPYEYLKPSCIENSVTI
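Purified human 12hLO (150 nM final) in 25 mM Hepes, 0.01% Triton X-100, pH 7.0 was preincubated 15 min at room temperature with compound. Then 40 uM arachidonic acid was added, 30 min. Hydroperoxide was read by Fe-XO absorbance ratio 573/405 nm.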
Numbers stand for hits; i = inactive; ? = inconclusive; nt = no result shown; ! = not confirmed by another sample; [ ] = remark or other dose. Calls follow the shape of the dose curve; as a rule, active = well fitted curve in the direction sought with a large enough effect; inconclusive = small, poorly fitted or top-dose-only effect, or another doubt; inactive = no such curve, though single readings can be large; an effect the other way counts as inactive or inconclusive.

SMILES	KAT2A inh	PLK1 PBD block	VDR inh	12-LOX inh
C=CCOc1ccc(C(c2c(C(=O)O)[nH]c3ccccc23)c2c(C(=O)O)[nH]c3ccccc23)cc1	?	8.4µM	i	28µM
Cc1ccc(NC(=O)c2sc3nc(N4CCOCC4)c4c(c3c2N)CC(C)(C)OC4)cc1	i	i	i	i
C[C@H](NC(=O)C[C@@H]1c2nc(NC(=O)c3ccc(F)cc3)sc2C[C@@H]2[C@](C)(CO)[C@H](O)CC[C@]21C)c1ccccc1	nt	nt	nt	i
COc1cc(/C=N/n2cc(-c3ccccc3)[nH]c2=S)cc(OC)c1O	i	i	i	13µM
O=C(O/N=C1\C(=O)N(c2ccccc2)c2ccccc21)C1CC1	i	i	i	i
COc1ccccc1NC(=O)NCCC1=CCCCC1	i	23.8µM	?	i
Cc1nc2c(C(=O)NCc3ccccc3Cl)c[nH]n2c(=O)c1Cl	i	30µM	i	?
Nc1ccc2nc(SCC(=O)c3ccccc3)sc2c1	i	i	i	?
O=C(COC(=O)C1C2CCC(C2)C1C(=O)OCC(=O)c1ccc(OC(=O)c2ccco2)cc1)c1ccc(OC(=O)c2ccco2)cc1 (stereo not drawn)	nt	nt	nt	i
CC1(COc2ccc(CC3SC(=O)NC3=O)cc2)CCCCC1 (stereo not drawn)	25.1µM!	nt	i	i[12.5 µM]
Cc1ccccc1C(=O)c1c[nH]c(C(=O)NCc2cccs2)c1	i	27µM	i	i
O=C(O)CCC(=O)Nc1ccccc1Oc1ccccc1	i	27µM	79µM	i
COc1cccc(-c2ccc(CN3CCN(c4ccc(Cl)nn4)C(=O)C3)cc2)c1	nt	nt	nt	i[6.33 µM]
COc1ccc2[nH]cc(CCNc3cc(-c4ccccc4Cl)ncn3)c2c1	i	nt	?	16µM
CC(=O)N1CCN(c2ccc([N+](=O)[O-])c(-n3nc(-c4ccc(C)cc4)c4ccccc4c3=O)c2)CC1	nt	nt	nt	i
Cc1cc(=O)oc2cc(NC(=O)Cc3cccc(F)c3)ccc12	nt	nt	nt	i
CC(NC(=O)c1ccc(Cn2cc([N+](=O)[O-])cn2)cc1)c1ccccc1 (stereo not drawn)	i	27µM	?	i
COCCN(C)C[C@@H]1CN(c2cc(C)c3ccc(SC)cc3n2)C[C@@H]1CO	nt	nt	nt	i
CC1(C)CC(=O)C/C(=N/NC(=O)c2ccc(Cl)cc2)C1	nt	nt	nt	i
CCOC(=O)C1=C(C#N)C(C(=O)OCC)c2ncccc21 (stereo not drawn)	nt	3.4µM	nt	?
Cc1nc(NC(=O)c2cccc(OCc3ccccc3)c2)ccc1Br	nt	nt	nt	i
CC(C)(C)NC(=S)N/N=C\c1ccc(-c2ccc([N+](=O)[O-])cc2)o1	i	i	i	45µM
CC1(C)CC(=O)C2=C(C1)Nc1ccccc1N=C2	i	nt	nt	nt
COc1ccc(NC(=O)c2ccc(N3CCOCC3)nc2)cc1	i	i	i	i
C=CCNc1nc2c3ccccc3n(C(C)=O)c2s1	i	26.7µM	i	?
SMILES	KAT2A inh	PLK1 PBD block	VDR inh	12-LOX inh
COCCNC(=O)[C@H]1C[C@H](Oc2ccccc2)CN1Cc1cccc(C)c1	nt	nt	nt	i
COCCNC(=O)C(c1ccc(C)o1)N(CCOC)C(=O)Cn1nnc2ccccc21 (stereo not drawn)	i	27µM	i	i
Cc1cc(Cn2cc3c4c(cccc42)[C@H](CC(C)C)N[C@H](C(=O)NCc2ccccn2)C3)no1	nt	nt	nt	i
Cc1ccccc1OCC(=O)N/N=C/c1ccccn1	i	30µM	i	i
O=C(CCc1ncc(-c2ccccc2)o1)Nc1cc(F)cc(F)c1	nt	nt	nt	i
Cc1cc(C)c(C2=CSC3=NS(=O)(=O)CCN23)c(C)c1	i	i	i	i
CN(C)C(=O)c1cc(C(=O)c2ccc(F)cc2C(F)(F)F)c[nH]1	i	i	i	i
CCSc1nc(-c2cccs2)nc2ccccc12	i	24µM	i	i
Cc1ccc(Nc2nnc(SCC(=O)c3ccc(O)cc3O)s2)cc1	i	i	i	45µM
COC(=O)CC1C(=O)NCCN1S(=O)(=O)c1ccc(Cl)cc1 (stereo not drawn)	nt	nt	nt	i
CC1CCCCC1NC(=O)c1cc2ccccc2o1 (stereo not drawn)	i	29.9µM	i	i
O=C(N/N=C\CCc1ccccc1)c1ccco1	i	15µM	?	i
O=C(N/C=C\c1ccccc1)NCc1ccc(Cl)cc1	i	i	i	i
CCCc1noc(-c2ccn3c(CNC(=O)c4ccccc4Cl)nnc3c2)n1	nt	nt	nt	40µM
O=C(NC(=S)NCCC1=CCCCC1)c1cccs1	nt	nt	nt	11.2µM
COC(=O)Cn1c(=O)c2c(nc(-n3nc(C)cc3C)n2Cc2ccc(F)cc2)n(C)c1=O	nt	nt	nt	i
OC(c1cc(C(F)(F)F)nc2c(C(F)(F)F)cccc12)C1CCCCN1 (stereo not drawn)	i	i	i	?
O=C(O)CCn1cc(/C=C/C(=O)c2ccc(Cl)cc2)c(-c2ccc(Br)cc2)n1	?	?	40µM	?
Clc1cc(Cl)c2nc(N3CCCCC3)sc2c1	?	24µM	i	i
O=C(CCC1CCCCC1)NCCCNC(=O)CCC1CCCCC1	nt	nt	nt	i
Cc1nc2ccccc2nc1SCC(=O)Nc1ccccc1OC(C)C	nt	nt	nt	i
O=C(CCC(=O)N1CCSc2ccccc21)NCc1cccc(Cl)c1	4.5µM	i	i	i
Cc1nc(NC(=O)c2ccc([N+](=O)[O-])cc2Cl)sc1C(=O)N(C)C	i	19µM	?	?
COc1ccc2c(COC(=O)c3ccc(F)cc3)cc(=O)oc2c1	nt	nt	nt	i
CCCOc1ccc(CSCCNC(=S)Nc2ccccc2)cc1	i	i	i	?
SMILES	KAT2A inh	PLK1 PBD block	VDR inh	12-LOX inh
N#Cc1ccccc1CSc1ncc(C(F)(F)F)cc1Cl	nt	nt	nt	i
COC(=O)c1ccc(N(C(=O)CNC(=O)c2ccco2)C(C(=O)NC2CCCC2)c2ccco2)cc1 (stereo not drawn)	i	27µM	i	i
O=C(O)c1cc(-c2cccc(Cl)c2)nc2c(Cl)cccc12	nt	nt	nt	i
CCOC(=O)C1=C(CSc2nc(C)ccc2C#N)OC(N)=C(C#N)C1c1cccc(OC)c1OC (stereo not drawn)	i	21µM	i	?
O=C(CN(CC(=O)Nc1ccc(Br)cc1)CC(=O)Nc1ccc(Br)cc1)Nc1ccc(Br)cc1	nt	nt	nt	11µM
CC(C)CCNC(=O)NC(=O)CCl	nt	nt	nt	28µM
O=C(CC1SC(=O)N(c2ccccc2)C1=O)Nc1ccccc1 (stereo not drawn)	?	10.6µM	22.4µM	i
Cc1cc(C)c(C#N)c(SCc2nnc(-c3ccccc3)o2)n1	i	i	i	i
CCOc1cc(CNCc2ccc(C(=O)O)cc2)ccc1OC	i	i	i	i
Cc1ccc(/C=C2/CNC/C(=C/c3ccc(C)cc3)C2=O)cc1	nt	i	?	i
COc1ccc(CNC(=O)c2nc(S(=O)(=O)Cc3ccccc3)ncc2Cl)cc1	i	23.8µM	?	i
CCCc1ccc(OC(C)C(=O)Nc2sc3c(c2C(=O)OC)CCCCC3)cc1 (stereo not drawn)	i	nt	89.1µM	i
O=C(O)c1cccc(N2C(=O)c3ccc(C(=O)c4cccc([N+](=O)[O-])c4)cc3C2=O)c1	i	i	i	i
Cc1c(C(=O)N2CCN(c3ccc(C(F)(F)F)cn3)CC2)oc2ccccc12	i	29.9µM	i	i
